# “And” between values parts separate entries of the source, which are not always exact repeats. Identical values can stand only once. Results filed as inconclusive are left out. Where a call stands in place of a potency, no number is given. A structure can be active in one record and inactive in another. The source made the active and inactive calls. The call rests on the fitted dose curve; in most records, active means well fitted curve in the direction sought with a large enough effect in the repeat runs; inconclusive means weak or mixed curves; inactive means no such curve, though single readings can be large; an effect the other way counts as inactive or inconclusive.
# Assay: qHTS RealTime-Glo MT Cell Viability Assay in HEK293 cells - 32 hour (AID 1224868)
# Conditions: RealTime-Glo luminescence; series mostly up to 76.8 µM
# Outline: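 Reads taken at 0, 8, 16, 24, 32 and 40 h from the same wells. HEK293 cells (600/well) carried RealTime-Glo reagents from seeding, with compound added after a 5 h settle at 37 C.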
# Further: nearly all actives have a fitted effect of over 50% in size.
# Potency means the concentration at half of the fitted maximal effect.
row,Structure (SMILES),Potency
1,O=[N+]([O-])c1ccc(Cl)c([N+](=O)[O-])c1,9.92 µM (active) and 12.3 µM (active)
2,CC1(C)C(C(=O)OC(C#N)c2cccc(Oc3ccccc3)c2)C1(C)C (stereo not given),inactive
3,CC(C)(c1ccccc1)c1ccc(O)cc1,27.5 µM (active)
4,O=C1C(Cl)=C(Cl)C(=O)c2ccccc21,6.19 µM (active) and 7.76 µM (active)
5,CC(C)(c1ccc(OCC2CO2)cc1)c1ccc(OCC2CO2)cc1 (stereo not given),inactive
6,Nc1ccc([N+](=O)[O-])cc1N,inactive
7,CCN(CC)C(=O)C(C)Oc1cccc2ccccc12 (stereo not given),inactive
8,CC(C)(O)C#N,inactive
9,CCCCCCCCCC(CC)c1ccc(S(=O)(=O)O)cc1 (stereo not given),39.3 µM (active) and inactive
10,CCCCCCCC[N+](C)(CCCCCCCC)CCCCCCCC,218 nM (active) and 138 nM (active) and 1.55 µM (active)
11,c1ccc2c(c1)Nc1ccccc1S2,11 µM (active) and 13.4 µM (active)
12,O=C(O)CF,inactive
13,CC(C)=CC1C(C(=O)OCc2cccc(Oc3ccccc3)c2)C1(C)C (stereo not given),inactive
14,C[N+](C)(C)CC(=O)O,inactive
15,CCOP(=S)(OCC)SCn1c(=O)oc2cc(Cl)ccc21,29.5 µM (active)
16,CCC1(c2ccc(N)cc2)CCC(=O)NC1=O (stereo not given),inactive
17,N#Cc1c(Cl)c(Cl)c(Cl)c(C#N)c1Cl,1.7 µM (active) and 1.23 µM (active)
18,CCC[CH2][Sn]([Cl])([CH2]CCC)[CH2]CCC,347 nM (active) and 490 nM (active)
19,C=CC(=O)OCC(CC)(COC(=O)C=C)COC(=O)C=C,3.56 µM (active) and 11 µM (active)

row,Structure (SMILES),Potency
1,Oc1ccc(Cl)cc1Cc1ccccc1,21.9 µM (active) and 19.7 µM (active)
2,C[N+](C)(C)C,inactive
3,CCCCCCCCCc1ccc(O)cc1,9.87 µM (active) and 5.49 µM (active)
4,COc1ccc(CO)cc1,inactive
5,CCOP(=S)(OCC)SCSC(C)(C)C,inactive
6,O=[N+]([O-])c1ccc(Nc2ccccc2)cc1,24.7 µM (active) and 19.5 µM (active)
7,CC[n+]1c(-c2ccccc2)c2cc(N)ccc2c2ccc(N)cc21,4.34 µM (active) and 5.35 µM (active)
8,CC(C)=CC1C(C(=O)OCN2C(=O)C3=C(CCCC3)C2=O)C1(C)C (stereo not given),inactive
9,CN(C)c1nc(=O)n(C2CCCCC2)c(=O)n1C,inactive
10,CC(C)Nc1ccc(Nc2ccccc2)cc1,17.3 µM (active) and 19.5 µM (active)
11,NC(=O)CN1CCCC1=O,inactive
12,C[N+](C)(C)CC(=O)[O-],inactive
13,NN=C(N)N,inactive
14,[CH3][Sn]([Cl])([Cl])[Cl],inactive
15,CC(C)(c1ccccc1)c1ccc(O)c(C(C)(C)c2ccccc2)c1,19.3 µM (active) and 30.9 µM (active)
16,CNC(=O)CSP(=S)(OC)OC,inactive
17,C[C@]12CCC(=O)C=C1CC[C@@H]1[C@@H]2CC[C@@]2(C)[C@H]1CC[C@]2(C)O,22.1 µM (active)
18,CCC[CH2][Sn]([Cl])([Cl])[CH2]CCC,99 nM (active) and 123 nM (active)

# Assay: A CellTox Green Cytotoxicity Assay to monitor cytotoxicity in HEK293 cells - 0 hour (AID 1224869)
# Conditions: CellTox Green fluorescence; series mostly up to 76.8 µM
# Outline: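 Cells (HEK293, 600/well) and dye reagent are dispensed together. After 5 h at 37 C, 23 nL compound is pinned in. Plates stay at 37 C for 40 h with fluorescence read at 0h, 8h, 16h, 24h, 32h and 40h.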
row,Structure (SMILES),Potency
1,O=[N+]([O-])c1ccc(Cl)c([N+](=O)[O-])c1,inactive
2,CC1(C)C(C(=O)OC(C#N)c2cccc(Oc3ccccc3)c2)C1(C)C (stereo not given),inactive
3,CC(C)(c1ccccc1)c1ccc(O)cc1,inactive
4,O=C1C(Cl)=C(Cl)C(=O)c2ccccc21,inactive
5,CC(C)(c1ccc(OCC2CO2)cc1)c1ccc(OCC2CO2)cc1 (stereo not given),inactive
6,Nc1ccc([N+](=O)[O-])cc1N,inactive
7,CCN(CC)C(=O)C(C)Oc1cccc2ccccc12 (stereo not given),inactive
8,CC(C)(O)C#N,inactive
9,CCCCCCCCCC(CC)c1ccc(S(=O)(=O)O)cc1 (stereo not given),inactive
10,CCCCCCCC[N+](C)(CCCCCCCC)CCCCCCCC,inactive
11,c1ccc2c(c1)Nc1ccccc1S2,inactive
12,O=C(O)CF,inactive
13,CC(C)=CC1C(C(=O)OCc2cccc(Oc3ccccc3)c2)C1(C)C (stereo not given),inactive
14,C[N+](C)(C)CC(=O)O,inactive
15,CCOP(=S)(OCC)SCn1c(=O)oc2cc(Cl)ccc21,inactive
16,CCC1(c2ccc(N)cc2)CCC(=O)NC1=O (stereo not given),inactive
17,N#Cc1c(Cl)c(Cl)c(Cl)c(C#N)c1Cl,inactive
18,CCC[CH2][Sn]([Cl])([CH2]CCC)[CH2]CCC,inactive
19,C=CC(=O)OCC(CC)(COC(=O)C=C)COC(=O)C=C,inactive

row,Structure (SMILES),Potency
1,Oc1ccc(Cl)cc1Cc1ccccc1,inactive
2,C[N+](C)(C)C,inactive
3,CCCCCCCCCc1ccc(O)cc1,inactive
4,COc1ccc(CO)cc1,inactive
5,CCOP(=S)(OCC)SCSC(C)(C)C,inactive
6,O=[N+]([O-])c1ccc(Nc2ccccc2)cc1,inactive
7,CC[n+]1c(-c2ccccc2)c2cc(N)ccc2c2ccc(N)cc21,inactive
8,CC(C)=CC1C(C(=O)OCN2C(=O)C3=C(CCCC3)C2=O)C1(C)C (stereo not given),inactive
9,CN(C)c1nc(=O)n(C2CCCCC2)c(=O)n1C,inactive
10,CC(C)Nc1ccc(Nc2ccccc2)cc1,inactive
11,NC(=O)CN1CCCC1=O,inactive
12,C[N+](C)(C)CC(=O)[O-],inactive
13,NN=C(N)N,inactive
14,[CH3][Sn]([Cl])([Cl])[Cl],inactive
15,COC(=O)Nc1nc2ccccc2[nH]1,inactive
16,CC(C)(c1ccccc1)c1ccc(O)c(C(C)(C)c2ccccc2)c1,inactive
17,CNC(=O)CSP(=S)(OC)OC,inactive
18,C[C@]12CCC(=O)C=C1CC[C@@H]1[C@@H]2CC[C@@]2(C)[C@H]1CC[C@]2(C)O,44 µM (active) and inactive
19,CCC[CH2][Sn]([Cl])([Cl])[CH2]CCC,inactive

# — PubChem BioAssay (Tox21)
